# Measured values: PubChem BioAssay
# Several values for one entry are separate records, joined by “and”; a condition that tells them apart may be missing. Equal values may be shown once. Inconclusive results are not listed. Activity calls are given as the source filed them. Unless noted, no rule for the calls is given here.
# How the values were obtained:
# [1] = P. berghei load reduction in hepatocytes – cell-based, HepG2, luciferase luminescence, HepG2 viability, primary screen (AID 624349; in the data active = parasite load remaining mostly below about 12%, no sharp cut-off; inactive = mostly above about 10%;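 also: 100% = mean of DMSO negative control wells on the same plate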); details: P. berghei liver stage in HepG2, luciferase luminescence, concentration not given here; parasite load remaining: stronger effect = lower value; viability: measured here: HepG2 viability without parasites
# [2] = signal quenchers or enhancers, Cy5 substrate/SSB – biochemical, NIH Clinical Collection, E. coli SSB, artefact control for HCV NS3 helicase inhibitor project (AID 743268); details: Cy5-oligo bound E. coli SSB, fluorescence interference
# [3] = tested on: Hepatitis C virus NS3 helicase; experiment: blockers of NS3h binding to DNA – biochemical, fluorescence polarization, NIH Clinical Collection, primary screen (AID 743270); details: NS3 helicase binding to Cy5-dT15 DNA, stronger effect = higher value, concentration not given here
# [4] = target: Single-stranded DNA-binding protein (Escherichia coli (strain K12)) (UniProt P0AGE0); experiment: SSB-ssDNA binding inhibitors – biochemical, fluorescence polarization, NIH Clinical Collection, counter-screen for HCV NS3 helicase inhibitor project (AID 743271; in the data active = inhibition above about 28%); details: E. coli SSB-DNA binding, stronger effect = higher value, concentration not given here
# [5] = compounds distorting NS3 helicase fluorescence signal – biochemical, NIH Clinical Collection, artefact control for HCV NS3 helicase inhibitor project (AID 743272); details: fluorescence interference counterscreen, HCV NS3 helicase assay; stronger effect = lower value;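 also: HCV NS3 helicase with a Cy5 labelled single stranded DNA probe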
# [6] = target: 6-phosphogluconate dehydrogenase, decarboxylating (Homo sapiens) (UniProt P52209); experiment: inhibition of human phosphogluconate dehydrogenase – biochemical, recombinant enzyme, NADPH absorbance, primary screen (AID 1159550;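 active = at least 20% inhibition of 6-phosphogluconate dehydrogenase activity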); details: recombinant 6PGD, NADPH absorbance 341 nm; at 10 µM; stronger effect = higher value
# [7] = viability loss in pontine glioma line – cell-based, SU-DIPG-XIII, MIPE4.0, CellTiter-Glo, qHTS, dose response (AID 1347061; cut-off not given, nearly all actives have AC50 up to about 37 µM;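 also: cells exposed to compound for 48 hours before readout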); details: CellTiter-Glo ATP luminescence
# [8] = viability loss in pontine glioma line – cell-based, JHH-DIPG-1, MIPE4.0, CellTiter-Glo, qHTS, dose response (AID 1347062; cut-off not given, nearly all actives have AC50 up to about 27 µM); details: JHH-DIPG-1 viability, CellTiter-Glo ATP luminescence
# [9] = viability loss in pontine glioma line – cell-based, SU-DIPG-IV, MIPE4.0, CellTiter-Glo, qHTS, dose response (AID 1347063; cut-off not given, nearly all actives have AC50 up to about 30 µM;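 also: compound exposure lasted 48 hours before the viability readout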); details: CellTiter-Glo ATP luminescence
# [10] = growth inhibition of DIPG cells – cell-based, MIPE4.0 library, CellTiter-Glo luminescence, qHTS (AID 1347066; cut-off not given, nearly all actives have AC50 up to about 30 µM;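 also: cells exposed to compound for 48 hours before readout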); details: SU-DIPG-VI viability, CellTiter-Glo ATP luminescence
# [11] = target: NAD(+) hydrolase SARM1 (Homo sapiens) (UniProt Q6SZW1); experiment: blocking NAD cleavage by SARM1 SAM-TIR – cell lysate, NAD-Glo luminescence (AID 1508614;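 active = compound whose remaining NAD level is above about 45 nM, limit read from the data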;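 also: higher remaining NAD means stronger inhibition of SARM1 NADase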); details: SAM-TIR HEK293T lysate NADase, at 1 µM, stronger effect = higher value
# [12] = target: Mitogen-activated protein kinase 7 (Homo sapiens) (UniProt Q13164); experiment: Gal4-ERK5 driven luciferase induction – cell-based, HTS, primary screen (AID 1508626;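 active = luciferase signal above three times the same-plate solvent-only control wells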;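 also: luciferase driven by Gal4-ERK5 fusion binding five Gal4 sites before minimal TATA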); details: HeLa Gal4-ERK5 transactivation, 18 h, at 5 µM, stronger effect = higher value
# [13] = target: ATP-dependent translocase ABCB1 (Homo sapiens) (UniProt P08183); experiment: P-glycoprotein substrate transport blockade – cell-based (AID 377; in the data active = fluorescence slope change above about 50%); details: MDR1-expressing cells, fluorescent substrate accumulation slope; stronger effect = higher value; concentration not given here
# [14] = compounds altering viability of human ES cells (AID 493140); details: human embryonic stem cell survival screen; stronger effect = higher value;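 also: cells exposed to compounds for four days before counting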
# [15] = tested on: Aerobactin synthetase IucA (Klebsiella pneumoniae, hypervirulent); experiment: biochemical IucA inhibition screen of LOPAC library by absorbance (AID 1346212); details: IucA enzyme assay, absorbance (OD) readout; stronger effect = lower value; concentration not given here;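 also: 100% = no compound wells and 0% = no enzyme wells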
# [16] = viability loss with induced miR-34 in A549 – imaging, A549 dox-inducible miR-34, nuclei and caspase counts, primary screen (AID 1347080;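 active = compounds whose cell count with miR-34 switched on is under 0.7 times the count with it off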); details: A549 miR-34 inducible, Hoechst nuclei count, 48 h
# [17] = MELAS cybrid and Rieske KO viability enhancers – cell-based, MELAS cybrids, Rieske KO mouse fibroblasts, CellTiter-Glo, primary screen (AID 1508586;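 active = mean z-score across replicates of 1.96 or higher in either the MELAS or the Rieske mutant cell line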;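 also: z relative to plate mean and SD of compound and empty wells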); details: low glucose
# [18] = galactose survival enhancers in mitochondrial complex I cybrids – cell-based, galactose medium, ATP luminescence, primary screen (AID 1645843;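 active = z-score of at least 1.8 in each of two replicates, scored against plate mean and spread of sample wells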;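 also: positive z means more ATP and so rescue of galactose-driven cybrid death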); details: complex I mutant cybrid cells, 72 h, stronger effect = higher value
# [19] = tested on: Aerobactin synthetase IucA (Klebsiella pneumoniae hvKP1); experiment: IucA enzyme inhibition, primary screen, biochemical, Spectrum library (AID 1346200); details: malachite green pyrophosphate, A620, at 8 µM, stronger effect = lower value;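 also: 100% = wells without compound and 0% = wells lacking enzyme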
# [20] = viability loss in pontine glioma line – cell-based, SU-DIPG-XVII, MIPE5.0, CellTiter-Glo, qHTS, dose response (AID 1347060; cut-off not given, nearly all actives have AC50 up to about 26 µM); details: CellTiter-Glo ATP luminescence
# [21] = viability loss in pontine glioma line – cell-based, SU-DIPG-XIII, MIPE5.0, CellTiter-Glo, qHTS, dose response (AID 1347064; cut-off not given, nearly all actives have AC50 up to about 23 µM); details: CellTiter-Glo ATP luminescence
# [22] = viability loss in pontine glioma line – cell-based, SU-DIPG-XXV, MIPE5.0, CellTiter-Glo, qHTS, dose response (AID 1347065; cut-off not given, nearly all actives have AC50 up to about 26 µM;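 also: cells exposed to compound for 48 hours before ATP readout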); details: CellTiter-Glo ATP luminescence
# [23] = JHH-DIPG-1 glioma cell viability, MIPE5.0 library, CellTiter-Glo luminescence, qHTS (AID 1347067; cut-off not given, nearly all actives have AC50 up to about 26 µM;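 also: cells exposed to compound for 48 hours before readout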); details: JHH-DIPG-1 glioma viability, CellTiter-Glo ATP luminescence
# [24] = growth inhibition of DIPG cells – cell-based, MIPE5.0 library, qHTS (AID 1347068; cut-off not given, nearly all actives have IC50 up to about 30 µM); details: SU-DIPG-XXV viability
# [25] = compounds altering HSF1 focus formation in cells – imaging, Selleck Cancer Library (AID 1347162; in the data active = plate-normalised HSF1 focus index below about 0.46); details: human cells, HSF1 nuclear foci imaging, at 10 µM; SSMD: measured here: HSF1 foci SSMD mean; cell count: measured here: cell number; plate-normalised HSF1 focus index: stronger effect = lower value
# [26] = measured here: relative caspase fold change +Dox/-Dox
# [27] = measured here: total cells with miR-34 induction, stronger effect = lower value
# [28] = measured here: total cells without miR-34 induction
# [29] = MELAS cybrid survival, CellTiter-Glo 48 h, stronger effect = higher value
# [30] = Rieske KO mouse fibroblast survival, CellTiter-Glo 72 h
# Chain of 6-phosphogluconate dehydrogenase, decarboxylating (Homo sapiens) (P52209 whole entry, looked up): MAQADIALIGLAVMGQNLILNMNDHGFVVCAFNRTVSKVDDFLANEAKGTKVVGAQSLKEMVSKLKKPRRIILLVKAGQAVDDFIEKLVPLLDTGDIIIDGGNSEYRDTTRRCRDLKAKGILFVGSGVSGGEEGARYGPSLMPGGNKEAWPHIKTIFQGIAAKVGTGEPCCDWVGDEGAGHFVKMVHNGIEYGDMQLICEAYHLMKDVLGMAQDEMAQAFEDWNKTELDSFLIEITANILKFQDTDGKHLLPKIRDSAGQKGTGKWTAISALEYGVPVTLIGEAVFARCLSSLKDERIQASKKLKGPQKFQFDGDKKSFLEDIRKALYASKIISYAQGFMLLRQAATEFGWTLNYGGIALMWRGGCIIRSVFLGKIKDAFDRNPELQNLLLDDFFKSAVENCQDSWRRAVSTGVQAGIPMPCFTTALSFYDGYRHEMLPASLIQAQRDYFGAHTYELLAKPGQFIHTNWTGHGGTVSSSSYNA
# Chain of NAD(+) hydrolase SARM1 (Homo sapiens) (Q6SZW1 whole entry, looked up, the tested form may be a part): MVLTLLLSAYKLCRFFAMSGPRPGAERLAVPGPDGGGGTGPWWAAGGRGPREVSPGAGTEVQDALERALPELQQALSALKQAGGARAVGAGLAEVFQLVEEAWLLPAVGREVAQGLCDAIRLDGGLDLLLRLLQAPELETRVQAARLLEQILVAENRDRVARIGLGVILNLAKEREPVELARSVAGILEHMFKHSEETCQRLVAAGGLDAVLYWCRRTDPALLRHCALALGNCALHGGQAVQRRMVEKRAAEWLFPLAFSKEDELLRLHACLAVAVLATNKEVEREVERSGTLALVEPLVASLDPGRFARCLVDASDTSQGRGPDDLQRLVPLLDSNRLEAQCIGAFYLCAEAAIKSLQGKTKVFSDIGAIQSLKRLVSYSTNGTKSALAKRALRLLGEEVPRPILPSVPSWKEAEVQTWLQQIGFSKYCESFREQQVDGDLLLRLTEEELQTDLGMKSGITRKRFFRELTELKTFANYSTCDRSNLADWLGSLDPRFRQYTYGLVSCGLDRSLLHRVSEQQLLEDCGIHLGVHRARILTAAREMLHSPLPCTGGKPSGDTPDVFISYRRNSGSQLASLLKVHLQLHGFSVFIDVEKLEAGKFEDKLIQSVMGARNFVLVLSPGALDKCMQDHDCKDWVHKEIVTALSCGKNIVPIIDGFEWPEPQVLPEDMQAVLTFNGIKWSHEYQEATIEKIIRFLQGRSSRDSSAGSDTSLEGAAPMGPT
# Chain of Mitogen-activated protein kinase 7 (Homo sapiens) (Q13164 whole entry, looked up, the tested form may be a part): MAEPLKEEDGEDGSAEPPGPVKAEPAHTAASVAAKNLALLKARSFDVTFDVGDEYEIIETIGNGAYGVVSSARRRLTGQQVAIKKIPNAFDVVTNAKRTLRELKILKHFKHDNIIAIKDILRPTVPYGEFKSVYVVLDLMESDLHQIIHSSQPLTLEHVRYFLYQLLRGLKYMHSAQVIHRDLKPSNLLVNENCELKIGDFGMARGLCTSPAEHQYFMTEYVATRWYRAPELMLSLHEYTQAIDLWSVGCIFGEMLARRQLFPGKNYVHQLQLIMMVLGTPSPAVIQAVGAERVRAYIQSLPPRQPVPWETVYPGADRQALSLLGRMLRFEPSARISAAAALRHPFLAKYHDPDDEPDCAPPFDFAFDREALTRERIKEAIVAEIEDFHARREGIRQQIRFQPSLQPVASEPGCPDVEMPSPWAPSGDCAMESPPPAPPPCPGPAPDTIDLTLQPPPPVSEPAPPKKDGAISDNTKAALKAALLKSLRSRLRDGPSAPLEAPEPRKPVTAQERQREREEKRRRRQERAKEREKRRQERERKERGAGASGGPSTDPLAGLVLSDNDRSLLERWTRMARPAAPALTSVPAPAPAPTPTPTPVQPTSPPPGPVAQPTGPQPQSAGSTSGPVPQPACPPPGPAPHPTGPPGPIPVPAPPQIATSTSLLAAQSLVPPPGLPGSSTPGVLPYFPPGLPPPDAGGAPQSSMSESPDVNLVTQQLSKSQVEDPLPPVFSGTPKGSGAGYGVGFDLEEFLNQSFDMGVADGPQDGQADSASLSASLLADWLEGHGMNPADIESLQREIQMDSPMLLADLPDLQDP
# Chain of ATP-dependent translocase ABCB1 (Homo sapiens) (P08183 whole entry, looked up): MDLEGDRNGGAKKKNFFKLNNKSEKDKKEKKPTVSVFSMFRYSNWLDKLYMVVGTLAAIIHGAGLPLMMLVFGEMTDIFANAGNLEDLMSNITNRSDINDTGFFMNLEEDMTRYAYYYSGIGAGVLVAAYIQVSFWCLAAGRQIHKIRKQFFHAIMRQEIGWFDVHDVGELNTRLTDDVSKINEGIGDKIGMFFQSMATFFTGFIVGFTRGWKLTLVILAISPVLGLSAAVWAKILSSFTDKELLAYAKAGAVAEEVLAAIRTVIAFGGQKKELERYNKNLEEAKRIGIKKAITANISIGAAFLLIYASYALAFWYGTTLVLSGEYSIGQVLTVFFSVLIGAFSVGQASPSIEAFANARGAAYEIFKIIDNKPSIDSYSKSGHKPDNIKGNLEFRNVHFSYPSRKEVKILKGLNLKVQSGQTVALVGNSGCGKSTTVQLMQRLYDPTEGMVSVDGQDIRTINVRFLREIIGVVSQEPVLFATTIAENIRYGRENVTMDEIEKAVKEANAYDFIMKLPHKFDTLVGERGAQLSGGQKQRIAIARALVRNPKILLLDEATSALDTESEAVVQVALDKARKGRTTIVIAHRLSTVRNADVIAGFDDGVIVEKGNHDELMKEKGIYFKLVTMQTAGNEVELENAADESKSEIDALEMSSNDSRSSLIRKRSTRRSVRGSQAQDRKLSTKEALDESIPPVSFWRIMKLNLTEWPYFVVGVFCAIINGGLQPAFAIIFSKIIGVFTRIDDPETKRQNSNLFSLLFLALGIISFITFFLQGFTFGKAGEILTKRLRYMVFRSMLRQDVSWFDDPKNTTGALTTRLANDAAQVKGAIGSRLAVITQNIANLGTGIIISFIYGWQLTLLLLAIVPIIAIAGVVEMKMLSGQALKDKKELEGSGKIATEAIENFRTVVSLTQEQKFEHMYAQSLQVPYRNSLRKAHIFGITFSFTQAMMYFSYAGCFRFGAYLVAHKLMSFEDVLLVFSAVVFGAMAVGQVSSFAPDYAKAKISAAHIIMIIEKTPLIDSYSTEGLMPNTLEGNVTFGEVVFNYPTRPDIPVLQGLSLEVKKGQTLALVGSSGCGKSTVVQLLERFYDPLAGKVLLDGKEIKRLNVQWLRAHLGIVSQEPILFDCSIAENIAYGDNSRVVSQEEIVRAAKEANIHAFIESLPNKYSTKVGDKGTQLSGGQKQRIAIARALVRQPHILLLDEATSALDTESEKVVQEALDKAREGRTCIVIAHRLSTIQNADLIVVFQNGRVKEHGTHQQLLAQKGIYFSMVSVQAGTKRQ
structure (smiles),measurement,setting,value
C[C@]12CC[C@H]3[C@@H](CCC4=CC(=O)CC[C@@]43C)[C@@H]1CC[C@@H]2O,parasite load remaining,[1],61.8% (inactive)
same,viability,[1],72.2%
same,fluorescence ratio,[2],0.93 (inactive)
same,inhibition,[3],1.53% (inactive)
same,inhibition,[4],0.39% (inactive)
same,fluorescence ratio,[5],0.96 (inactive)
same,inhibition,[6],16.5% (inactive)
same,outcome,[7],inactive
same,outcome,[8],inactive
same,outcome,[9],inactive
same,outcome,[10],inactive
same,remaining NAD,[11],10 nM (inactive)
same,luciferase signal,[12],68 AU (inactive)
Oc1ccc2c3c1O[C@H]1[C@@H](O)CC[C@@]4(O)[C@@H](C2)N(CC2CCC2)CC[C@]314,fluorescence slope change,[13],211% (active)
same,survival,[14],24.5 (inactive)
same,parasite load remaining,[1],32.6% (inactive) and 106% (inactive) and 79.1% (inactive)
same,viability,[1],52.8% and 85.6% and 172%
same,inhibition,[6],-20.2% (inactive)
same,remaining activity,[15],118% (inactive)
same,fold change,[16]; stronger effect = lower value,0.924 (inactive) and 0.934 (inactive)
same,fold change,[16]; [26],1.19 and 1.05
same,cell count,[16]; [27],9080 and 10200
same,cell count,[16]; [28],9820 and 11000
same,z-score,[17]; [29],0.883 (inactive) and 0.331 (inactive)
same,z-score,[17]; [30],0.202 and -0.251
same,remaining NAD,[11],10 nM (inactive)
same,luciferase signal,[12],52 AU (inactive)
same,z-score,[18],0.78 (inactive)
COc1cc([C@@H]2c3cc4c(cc3[C@H](OC(C)=O)[C@H]3COC(=O)[C@H]23)OCO4)cc(OC)c1OC,inhibition,[6],-6.91% (inactive)
same,activity remaining,[19],112% (inactive)
same,luciferase signal,[12],244 AU (active)
C[C@]12CCC(=O)C(O)=C1CC[C@@H]1[C@@H]2CC[C@]2(C)C(=O)CC[C@@H]12,parasite load remaining,[1],20.3% (inactive)
same,viability,[1],80.5%
same,inhibition,[6],-18.3% (inactive)
same,outcome,[20],inactive
same,outcome,[7],inactive
same,outcome,[8],inactive
same,outcome,[9],inactive
same,outcome,[21],inactive
same,outcome,[22],inactive
same,outcome,[23],inactive
same,outcome,[24],inactive
same,fold change,[16]; stronger effect = lower value,0.801 (inactive)
same,fold change,[16]; [26],1.62
same,cell count,[16]; [27],8120
same,cell count,[16]; [28],10100
same,SSMD,[25],1.39
same,cell count,[25],6710
same,plate-normalised HSF1 focus index,[25],1.07 (inactive)
same,z-score,[17]; [29],1.07 (inactive) and 0.415 (inactive)
same,z-score,[17]; [30],-0.144 and -0.532
same,remaining NAD,[11],10 nM (inactive)
same,luciferase signal,[12],48 AU (inactive)
same,z-score,[18],0.27 (inactive)
C[C@]12CCC(=O)C=C1C=C[C@@H]1[C@@H]2CC[C@@]2(C)[C@H]1CC[C@@]2(O)CCC(=O)O,fluorescence slope change,[13],75% (active)
same,survival,[14],19.2 (inactive)
same,parasite load remaining,[1],48.7% (inactive) and 84.2% (inactive)
same,viability,[1],45.8% and 86.3%
same,inhibition,[6],-4.06% (inactive)
same,fold change,[16]; stronger effect = lower value,0.935 (inactive)
same,fold change,[16]; [26],1.18
same,cell count,[16]; [27],8420
same,cell count,[16]; [28],9010
same,z-score,[17]; [29],0.754 (inactive)
same,z-score,[17]; [30],0.299
